# Most compounds without a hit are left out; they make up all but 21% or so of the library.
# Shiga toxin inh: A qHTS for Small Molecule Inhibitors of Shiga Toxin. Vero cells, Shiga toxin protein synthesis inhibition reporter. inhibition, % at 38.7 µM. hit rate 9.2% among 290,000. AID 2315, 2010; in the data active = inhibition mostly above about 28%, no sharp cut-off; inactive = mostly below about 43%; also: 0% is about no effect
# CHX counter: Cycloheximide Counterscreen for Small Molecule Inhibitors of Shiga Toxin; cell reporter, cycloheximide protein synthesis inhibition counterscreen; max response, %; hit rate 12% among 300,000; in the data active = max response mostly above about 13%, no sharp cut-off; inactive = mostly below about 14%; also: read at 38.3 µM for the half of the compounds with a filed dose; 0% is about no effect
# NS1 function inh: qHTS Assay for Inhibitors of Influenza NS1 Protein Function | Potency, µM (titrated, usually from 46.1 µM), for the others: top-dose activity, positive = more growth | hit rate 0.4% among 270,000; also: potency is read from the fitted curve at half-maximal effect; actives are rising curves; nearly all actives have a fitted effect of over 50% in size
#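 Read-out: OD600 growth recovery of NS1-expressing budding yeast. Cells grown overnight at 30C in -URA glucose medium, washed, resuspended and diluted 1:100 in 2% galactose assay medium, pH 6.0. Same strain lacking NS1 served as positive control.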
# SARS PLpro yeast-1: qHTS of Yeast-based Assay for SARS-CoV PLP. Potency, µM (top dose mostly 32.9 µM), for the others: at the top dose activity, positive = growth rescue, actives largely listed as activators. hit rate 0.19% among 330,000. AID 485353, 2010. S. cerevisiae expressing SARS-CoV PLpro, growth rescue; also: potency is read from the fitted curve at half-maximal effect; 0% is about no effect; nearly all actives have a fitted effect of over 55% in size
# Pf growth 48h: Primary qHTS for delayed death inhibitors of the malarial parasite plastid, 48 hour incubation; P. falciparum luciferase growth in erythrocytes, 48 h; Potency, µM (doses to about 28.7 µM), inactives show top-dose activity change, negative = inhibition, most hits filed as inhibitors; hit rate 5.9% among 310,000; active = well fitted inhibition curve with a large enough effect; inconclusive = small, poorly fitted or top-dose-only effect, or another doubt; inactive = no such curve, though single readings can be large or run the other way; also: potency is read from the fitted curve at half-maximal effect; % is scaled to controls: 0 for no effect and ±100 for the full control effect
#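 A one-generation exposure of luciferase-tagged malaria parasites in RPMI 1640/Albumax erythrocyte culture, 37 C and 5% CO2. Inhibition is inferred from decreased luminescence after adding detection reagent.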
# Pf growth 96h: Primary qHTS for delayed death inhibitors of the malarial parasite plastid, 96 hour incubation; P. falciparum luciferase reporter growth, 96 h; Potency, µM (top dose mostly 28.7 µM), for inactives: top-dose activity change, negative = inhibition, most hits filed as inhibitors; hit rate 6.9% among 320,000; AID 504834, 2011; active = well fitted inhibition curve with a large enough effect; inconclusive = small, poorly fitted or top-dose-only effect, or another doubt; inactive = no such curve, though single readings can be large or run the other way; also: potency is read from the fitted curve at half-maximal effect; % is scaled to controls: 0 for no effect and ±100 for the full control effect
#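 Luminescence readout: decreased luciferase signal marks inhibited growth of reporter-expressing P. falciparum in infected red cells (2% hematocrit, 0.05% parasitemia final), exposed to compound two generations (96 h, 37 C, 5% CO2).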
# SARS PLpro yeast-2: qHTS of Yeast-based Assay for SARS-CoV PLP: Hit Validation | shares compounds with SARS PLpro yeast-1 | calls only | yeast expressing SARS-CoV PLpro, growth phenotype rescue | hit rate 19% among 1,000 | AID 652038, 2013; call rule not given here
# The depositor's hits bear a star; i = inactive; ? = inconclusive; . = not tested or not shown; + = active, no number; [ ] = dose if it differs, or a comment. Unless noted, calls follow the shape of the full dose curve.
SMILES,Shiga toxin inh,CHX counter,NS1 function inh,SARS PLpro yeast-1,Pf growth 48h,Pf growth 96h,SARS PLpro yeast-2
COc1ccc(OC)c(CCNC(=O)c2cccc(NC3=NC4CS(=O)(=O)CC4S3)c2)c1 (stereo not drawn),5,-2,-1%,-5%,-5%,-2%,.
CCc1nc(Nc2ccc(OC)c(OC)c2)c2nnn(Cc3ccccc3Cl)c2n1,11,-2,3%,18µM*,?,-12%,+
COc1ccc2c(c1)c(C(O)CN1CCN(Cc3ccc4c(c3)OCO4)CC1)c(C)n2C (stereo not drawn),-9,8,1%,-43%,?,?,.
COc1ccc(N2CCN(C(=O)Nc3cccc(C(F)(F)F)c3)CC2)cc1,-9,-2,23%,-19%,10%,.,.
CCC(C)NC(=O)C1(O)c2cc(Br)ccc2NC(=O)N1c1cccc(OC)c1 (stereo not drawn),17,-2,1%,0%,7%[0.00184 µM],?,.
COc1ccc(C(=O)N2CCN(Cc3cc(OC)c(O)c(OC)c3)CC2)cc1OC,4,-1,?,20µM*,-5%,-9%,i
Cc1cc(C(=O)NN=C2CCCCC2)c2ccccc2n1,-6,1,11%,13µM*,8%,20%,i
COCCCC1CCN(C(=O)C2CCC(=O)N(Cc3ccccc3F)C2)CC1 (stereo not drawn),14,11,9%,7%,-17%,?,.
Cc1cc(/C=N/n2c(COc3ccccc3)nc3ccccc3c2=O)c(O)c([N+](=O)[O-])c1,51,6,-9%,2.5µM*,0%,0%,+
O=C(COc1ccc(F)c(Cl)c1)N1CCN(c2ccccn2)CC1,7,-4,-17%,?,-8%,-10%,i
Cc1nc(-c2ccc(F)cc2)c(CC(=O)N(C)CC(=O)Nc2ccccc2C(F)(F)F)s1,.,.,.,0%,-9%,-3%,.
COc1ccc(/C=C/C(=O)NCC(=O)N=Nc2c(O)[nH]c3ccc([N+](=O)[O-])cc23)cc1,-3,-3,24%,-1%,-26%,40%,.
CN(C(=O)c1ccc(S(=O)(=O)c2cccc(Cl)c2)c([N+](=O)[O-])c1)C1CCCCC1,-14,-8,7%,7%,-2%,?,.
COc1ccc(OCCN2CCN(S(=O)(=O)c3ccccc3C(F)(F)F)CC2)cc1,.,.,.,-1%,?,?,.
CCN(CC)C(=O)c1cccc(NC(=O)C2=COCCO2)c1,.,.,.,2.2µM*,7%,9%,i
O=C(O)c1ccc(NCc2ccc3c(c2)OCO3)cc1,4,12,-102%,?,.,?,i
Cc1ccc(Cl)cc1NC(=S)NN,11,-4,7%,0%,?,?,.
CCOc1ccc(CN(C)C(=O)c2ccc(NC(=O)CC3SC(N4CCCC4)=NC3=O)cc2)cc1 (stereo not drawn),15,4,-8%,4%,?,?,.
O=C(O)/C=C/C(=O)NCCc1ccccc1,11,-4,.,0%,1%,?,.
CCOc1ccccc1NC(=S)Nc1ccccc1F,10,5,-1%,?,1%,13µM*,i
CC(=O)N/C(=C/c1ccccc1)C(=O)NC(Cc1ccccc1)C(=O)O (stereo not drawn),-2,-2,-10%,?,8%,-7%,i
CCc1nnc(NC(=O)c2ccc(S(=O)(=O)N3CCCC(C)C3)cc2)o1 (stereo not drawn),-7,-2,-29%,2%,?,?,.
COc1ccc(OC)c(C2/C(=C(/O)c3ccc(C)cc3)C(=O)C(=O)N2Cc2ccco2)c1 (stereo not drawn),-1,-6,-3%,10µM*,7%,-18%,i
CCOC(=O)C1CCCN(c2nc3ccccc3nc2NS(=O)(=O)c2ccc(C)cc2)C1 (stereo not drawn),.,.,.,-9%,?,-27%,.
O=C(Nc1cc(Cl)cc(Cl)c1)c1cccnc1,.,-3,-112%,-2%,?,19%,.
Cc1cc(C(=O)N/N=C/c2cc(Cl)cc([N+](=O)[O-])c2O)c2ccccc2n1,-11,4,-52%,2.2µM*,14%,-27%,i
Cc1ccccc1NC(=O)C(C)OC(=O)CNS(=O)(=O)c1ccc(C#N)cc1 (stereo not drawn),.,.,.,?,?,16%,i

# High-throughput results as filed in PubChem BioAssay.
